# Assay results taken from PubChem BioAssay (EPA / NIEHS).
# The source made the active and inactive calls. Rule for the calls: active = hit-call score of the fitted dose curve at least 0.9, where 1 is the maximum; inactive = score below 0.9.
# Read-out: Human Leukocyte Antigen - DR isotype (HLADR), HLA-DRA (gene 3122)
# Assay: BSK_CASM3C_HLADR: BioMAP Diversity Plus: CASM3C Assay for Human Leukocyte Antigen - DR isotype (HLADR) Biomarker Activity (AID 2283043);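 note: cell-surface HLA-DR protein level quantified by ELISA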
# Settings: primary human coronary artery smooth muscle cells; actives raise or lower the signal
SMILES,outcome,AC50
CCCCCCCCCCC1CO1 (stereo unspecified),inactive,–
Cc1cccnc1,inactive,–
CC(C)CC(=O)CC(C)CC(C)C (stereo unspecified),–,27.3 µM (active)
CN(C)CCC(c1ccc(Cl)cc1)c1ccccn1 (stereo unspecified),inactive,–

# Read-out: Macrophage colony-stimulating factor (MCSF), CSF1 (gene 1435)
# Assay: BSK_CASM3C_MCSF: BioMAP Diversity Plus: CASM3C Assay for Macrophage colony-stimulating factor (MCSF) Biomarker Activity (AID 2283044);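 note: M-CSF protein amount quantified by ELISA after 24 h exposure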
# Settings: primary human coronary artery smooth muscle cells; actives raise or lower the signal
SMILES,outcome,AC50
CCCCCCCCCCC1CO1 (stereo unspecified),inactive,–
Cc1cccnc1,inactive,–
CC(C)CC(=O)CC(C)CC(C)C (stereo unspecified),–,34.6 µM (active)
CN(C)CCC(c1ccc(Cl)cc1)c1ccccn1 (stereo unspecified),inactive,–

# Read-out: Low-density lipoprotein receptor (LDLR), LDLR (gene 3949)
# Assay: BSK_CASM3C_LDLR: BioMAP Diversity Plus: CASM3C Assay for Low-density lipoprotein receptor (LDLR) Biomarker Activity (AID 2283045);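 note: LDLR protein level on the cell surface quantified by ELISA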
# Settings: primary human coronary artery smooth muscle cells; actives raise or lower the signal
row,SMILES,outcome
1,CCCCCCCCCCC1CO1 (stereo unspecified),inactive
2,Cc1cccnc1,inactive
3,CC(C)CC(=O)CC(C)CC(C)C (stereo unspecified),inactive
4,CN(C)CCC(c1ccc(Cl)cc1)c1ccccn1 (stereo unspecified),inactive

# Read-out: Monocyte Chemoattractant Protein-1 (MCP1), CCL2 (gene 6347)
# Assay: BSK_CASM3C_MCP1: BioMAP Diversity Plus: CASM3C Assay for Monocyte Chemoattractant Protein-1 (MCP1) Biomarker Activity (AID 2283046);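 note: MCP-1 level quantified by ELISA 24 h after dosing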
# Settings: primary human coronary artery smooth muscle cells; actives raise or lower the signal
SMILES,AC50,outcome
CCCCCCCCCCC1CO1 (stereo unspecified),6.3 µM (active),–
Cc1cccnc1,–,inactive
CC(C)CC(=O)CC(C)CC(C)C (stereo unspecified),34 µM (active),–
CN(C)CCC(c1ccc(Cl)cc1)c1ccccn1 (stereo unspecified),–,inactive
